# Experimental data: PubChem BioAssay AID1159580 (chemical genetic matrix, 2015)
# The campaign covered roughly 5,500 compounds. About 2,000 (36%) were called active. About 18% were inconclusive and are not listed. The list shows a part of the results. Values without a mark were called inactive. Cut-off read from the data, not from the text of the source: active = normalized growth mostly below about 0.91 (no sharp cut-off); inconclusive = no clear call, values can overlap the other calls; inactive = mostly above about 0.92.
# Assay: chemical genetic growth profiling, strain panel (AID 1159580);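 note: tested at 20 µM; growth read once vehicle control cultures reached saturation at 30 °C; 1 = growth at the plate median or of vehicle wells; lower values mean less growth of the strain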
# Details: S. cerevisiae deletion strains, growth OD
# [1] = locus YHR030C, strain SLT2, hits give low values
# [2] = locus YHR079C, strain IRE1, hits give low values
# [3] = locus YJL095W, strain BCK1, hits give low values
# [4] = locus YJR066W, strain TOR1, hits give low values
# [5] = locus YLR113W, strain HOG1, hits give low values
# [6] = locus YNL183C, strain NPR1, hits give low values
# [7] = locus YOR231W, strain MKK1, hits give low values
# [8] = locus YPL256C, strain CLN2, hits give low values
compound,measurement,setting,value
C[N+]1(C)CCc2cc3c(cc2[C@H]1C1OC(=O)c2c1ccc1c2OCO1)OCO3 (stereo partly drawn),normalized growth,"locus YAL021C, strain ccr4, hits give low values",0.981
same,normalized growth,"locus YAL026C, strain drs2, hits give low values",0.987
same,normalized growth,"locus YAL030W, strain snc1, hits give low values",0.999
same,normalized growth,"locus YBL061C, strain skt5, hits give low values",1
same,normalized growth,"locus YBR009C, strain hhf1, hits give low values",0.992
same,normalized growth,"locus YBR023C, strain chs3, hits give low values",1.01
same,normalized growth,"locus YBR171W, strain sec66, hits give low values",1
same,normalized growth,"locus YBR231C, strain swc5, hits give low values",1.01
same,normalized growth,"locus YBR279W, strain paf1, hits give low values",0.997
same,normalized growth,"locus YCL011C, strain gbp2, hits give low values",0.999
same,normalized growth,"locus YCL016C, strain dcc1, hits give low values",0.991
same,normalized growth,"locus YCL061C, strain MRC1, hits give low values",0.994
same,normalized growth,"locus YCL069W, strain vba3, hits give low values",0.999
same,normalized growth,"locus YCR088W, strain abp1, hits give low values",0.997
same,normalized growth,"locus YDL005C, strain med2, hits give low values",1
same,normalized growth,"locus YDL040C, strain nat1, hits give low values",0.996
same,normalized growth,"locus YDR001C, strain nth1, hits give low values",0.983
same,normalized growth,"locus YDR069C, strain doa4, hits give low values",1.02
same,normalized growth,"locus YDR137W, strain rgp1, hits give low values",0.996
same,normalized growth,"locus YDR159W, strain sac3, hits give low values",1.07
same,normalized growth,"locus YDR195W, strain ref2",0.989
same,normalized growth,"locus YDR297W, strain sur2, hits give low values",1.01
same,normalized growth,"locus YDR334W, strain swr1, hits give low values",0.986
same,normalized growth,"locus YDR335W, strain msn5, hits give low values",0.996
same,normalized growth,"locus YDR392W, strain spt3, hits give low values",0.982
same,normalized growth,"locus YEL003W, strain gim4, hits give low values",1
same,normalized growth,"locus YEL037C, strain rad23, hits give low values",0.99
same,normalized growth,"locus YEL061C, strain CIN8 (second series), hits give low values",0.99
same,normalized growth,"locus YER015W, strain faa2, hits give low values",0.992
same,normalized growth,"locus YER016W, strain bim1, hits give low values",1
same,normalized growth,"locus YER111C, strain swi4, hits give low values",1.01
same,normalized growth,"locus YER155C, strain BEM2 (second series), hits give low values",1
same,normalized growth,"locus YFR010W, strain ubp6, hits give low values",0.989
same,normalized growth,"locus YGL167C, strain pmr1, hits give low values",0.998
same,normalized growth,"locus YGL173C, strain kem1, hits give low values",1.01
same,normalized growth,"locus YGL227W, strain vid30, hits give low values",1
same,normalized growth,"locus YGL240W, strain doc1, hits give low values",1.01
same,normalized growth,"locus YGL253W, strain hxk2, hits give low values",0.995
same,normalized growth,"locus YHR013C, strain ard1, hits give low values",0.957
same,normalized growth,"locus YHR027C, strain rpn1, hits give low values",0.992
same,normalized growth,[1],1.06
same,normalized growth,[2],1.06
same,normalized growth,"locus YHR142W, strain chs7, hits give low values",0.981
same,normalized growth,"locus YJL092W, strain hpr5, hits give low values",0.995
same,normalized growth,"locus YJL095W, strain BCK1 (second series), hits give low values",0.994
same,normalized growth,[3],1.06
same,normalized growth,"locus YJL115W, strain asf1, hits give low values",0.978
same,normalized growth,"locus YJL129C, strain trk1, hits give low values",1
same,normalized growth,"locus YJL154C, strain vps35, hits give low values",0.991
same,normalized growth,"locus YJL164C, strain tpk1, hits give low values",0.98
same,normalized growth,"locus YJL166W, strain qcr8, hits give low values",1
same,normalized growth,"locus YJL187C, strain SWE1, hits give low values",1.02
same,normalized growth,[4],0.973
same,normalized growth,"locus YKL160W, strain elf1, hits give low values",0.989
same,normalized growth,"locus YKR026C, strain gcn3, hits give low values",0.991
same,normalized growth,"locus YKR091W, strain srl3, hits give low values",0.988
same,normalized growth,"locus YLL001W, strain dnm1, hits give low values",0.97
same,normalized growth,"locus YLL026W, hits give low values",1
same,normalized growth,"locus YLL041C, strain sdh2, hits give low values",0.993
same,normalized growth,"locus YLR027C, strain aat2, hits give low values",1.01
same,normalized growth,[5],1.03
same,normalized growth,"locus YLR221C, strain rsa3, hits give low values",1.03
same,normalized growth,"locus YLR258W, strain gsy2, hits give low values",1.01
same,normalized growth,"locus YLR262C, strain YPT6 (second series), hits give low values",0.995
same,normalized growth,"locus YLR320W, strain mms22, hits give low values",1.03
same,normalized growth,"locus YLR342W, strain FKS1, hits give low values",0.996
same,normalized growth,"locus YLR357W, strain rsc2, hits give low values",0.956
same,normalized growth,"locus YLR370C, strain arc18, hits give low values",1.01
same,normalized growth,"locus YLR384C, strain iki3, hits give low values",0.999
same,normalized growth,"locus YML120C, strain ndi1, hits give low values",0.991
same,normalized growth,"locus YMR058W, strain fet3, hits give low values",0.986
same,normalized growth,"locus YMR125W, strain sto1, hits give low values",0.97
same,normalized growth,"locus YMR129W, hits give low values",1
same,normalized growth,"locus YMR205C, strain PFK2, hits give low values",0.971
same,normalized growth,"locus YMR231W, strain pep5, hits give low values",0.983
same,normalized growth,"locus YNL071W, strain lat1, hits give low values",0.997
same,normalized growth,[6],0.974
same,normalized growth,"locus YNL209W, strain ssb2, hits give low values",1
same,normalized growth,"locus YNL248C, strain rpa49, hits give low values",0.959
same,normalized growth,"locus YNL322C, strain KRE1 (second series), hits give low values",1
same,normalized growth,"locus YNR049C, strain mso1, hits give low values",1.01
same,normalized growth,"locus YOR001W, strain rrp6, hits give low values",1.01
same,normalized growth,"locus YOR070C, strain gyp1, hits give low values",1.02
same,normalized growth,"locus YOR080W, strain dia2, hits give low values",1.01
same,normalized growth,"locus YOR083W, strain WHI5, hits give low values",0.997
same,normalized growth,"locus YOR106W, strain vam3, hits give low values",0.963
same,normalized growth,[7],1.03
same,normalized growth,"locus YOR265W, strain rbl2, hits give low values",1.01
same,normalized growth,"locus YOR270C, strain vph1, hits give low values",0.967
same,normalized growth,"locus YOR290C, strain snf2, hits give low values",0.95
same,normalized growth,"locus YPL051W, strain arl3, hits give low values",1.04
same,normalized growth,"locus YPL078C, strain atp4, hits give low values",0.965
same,normalized growth,"locus YPL106C, strain sse1, hits give low values",0.999
same,normalized growth,"locus YPL240C, strain hsp82, hits give low values",1.01
same,normalized growth,[8],1.03
CC(C)N=c1cc2n(-c3ccc(Cl)cc3)c3ccccc3nc-2cc1Nc1ccc(Cl)cc1,normalized growth,[1],0.929
same,normalized growth,[2],0.812 (active)
same,normalized growth,[3],0.869 (active)
same,normalized growth,[4],0.948
same,normalized growth,[5],0.807 (active)
same,normalized growth,[6],0.9
same,normalized growth,[7],0.831 (active)
same,normalized growth,[8],0.818 (active)
